Results filed as inconclusive are left out. A number with no mark means an inactive call. Activity calls are given as the source filed them. Calls come from the whole dose curve; as a rule, active = well fitted cell-killing curve with a large enough effect; inconclusive = small, poorly fitted or top-dose-only effect; inactive = no such curve, though single readings can be large or run the other way.
Assay: qHTS of pediatric cancer cell lines to identify multiple opportunities for drug repurposing: Primary screen for MG 63 (6-TG R) cells (AID 1347105); note: nearly all actives have a fitted effect of over 50% in size
Conditions: MG 63 (6-TG R) viability, CellTiter-Glo, 48 h; series mostly up to 46 µM; activity change, negative = cytotoxic: at the top concentration
Text: Drug repurposing or repositioning has been offered as a strategy for drug development in oncology programs. This approach has special potential for childhood cancers and other rare or orphan diseases, where the expected return on new drug development has been a disincentive to pharmaceuticals. […] In this project we exploit the poly-pharmacology of drugs to discover new indications via phenotypic screening of a panel of 19 well-characterized cell lines derived from solid tumors seen in children and adolescents. The goal is to identify approved drugs with previously unrecognized anticancer properties that has the potential to reveal new mechanisms and biological processes involved in carcinogenesis or drug resistance. We employed a titration-based paradigm (quantitative high-throughput screening or qHTS), where all compounds were tested at multiple concentrations for their effect on cell viability. Concentration-response curves (CRCs) were derived directly from the primary screen, and both potency and efficacy values were used to identify compounds with robust bioactivity profiles. We screened the NIH Chemical Genomics Center (NCGC) Pharmaceutical Collection (NPC) and Mechanism Interrogation Plate (MIPE) small molecule collections of approved and investigational compounds against these cell lines; and measured metabolically active cells after 48 hours of compound treatment as a proxy for cell viability. […] Assay Submitter: Nathalia J. Martinez, National Center for Advancing Translational Sciences, National Institutes of Health, Rockville, MD, USA; email: natalia.martinez@nih.gov Shen, M et al. Quantitative high-throughput phenotypic screening of pediatric cancer cell lines identifies multiple opportunities for drug repurposing. Oncotarget 2017 Dec 19;9(4):4758-4772. PMID 29435139.
The cells were obtained from University of North Carolina (UNC), Pediatric Preclinical Testing Program (PPT), and Coriell Institute (CI). qHTS cell viability assay: Cells were assayed in growth media at a density of 500-1,000 cells/well. Five microliters of cells were dispensed into 1,536-well, white, solid-bottom, TC-treated plates (Greiner Bio One) using a multidrop dispenser and incubated at 37 degrees C, 5% CO2, under a humidified atmosphere for 5 hours. Twenty-three nanoliters of compounds and controls (neutral control DMSO or positive control bortezomib at final concentration of 2.3 µM) were subsequently transferred by Kalypsys pintool. For primary screens, the MIPE collection was tested at 11-point dilutions (final concentrations range from 0.78 nM to 46 µM) and the NPC collection at 8-point dilutions (final concentrations range from 0.59 nM to 46 µM). Compounds tested in follow-up screens were assayed at 11-point dilutions. Cells were incubated for 48 hours, followed by addition of 3 µL of CellTiter-Glo (Promega). After a 15 min incubation at room temperature, samples were analyzed for luminescence intensity using a ViewLux High-throughput CCD imager equipped with clear filters.
% is set by controls: 0 for no effect and ±100 for the full control effect; potency is the fitted concentration of half-maximal effect.

SMILES	activity change, negative = cytotoxic	Potency
CC(C)NC[C@@H](O)COc1cccc2ccccc12	-6.71%	
CCN(CCCc1ccccc1)CCCc1ccccc1	10.6%	
CCN(CC)CCOC(=O)C(c1ccccc1)C1CCCCC1 (stereo not given)	2.24%	
CCCCCCCCCCCCCCCCCC(=O)OCC(O)CO (stereo not given)	-15.2%	
N[C@@H](CCC(=O)N[C@@H](CS)C(=O)NCC(=O)O)C(=O)O	-10.6% [at 16.1 µM]	
C/C=C/c1ccc(OC)cc1	-10.8%	
CN1CCC(=C2c3ccccc3Sc3ccccc32)CC1	-29.7%	
C=C(CC)C(=O)c1ccc(OCC(=O)O)c(Cl)c1Cl		21.1 µM (active)
CC1(C)O[C@@H]2[C@@H](CO[C@@]3(COS(N)(=O)=O)OC(C)(C)O[C@@H]23)O1	-18%	
CN(C)CCOc1ccccc1Cc1ccccc1	-16.2%	
Oc1ccc(Cl)c2cccnc12	-11.1%	
Cc1nc2n(c(=O)c1CCN1CCC(c3noc4cc(F)ccc34)CC1)CCC[C@H]2O	-13.7% [at 16.1 µM]	
c1ccc(CNCCNCc2ccccc2)cc1	-13.8%	
CCCC(=O)Nc1ccc(OCC(O)CNC(C)C)c(C(C)=O)c1 (stereo not given)	-15.6%	
CCOC(=O)COc1ccc2c(C)c(CCN(CC)CC)c(=O)oc2c1Cl	-21.6%	
c1ccc(-c2ccc(C(c3ccccc3)n3ccnc3)cc2)cc1 (stereo not given)	17.9%	
CCN(CC)CCNC(=O)COc1ccc(Cl)cc1	-6.79%	
CCOc1ccc(NC(=O)CC(C)O)cc1 (stereo not given)	-8.65%	
CCCCC(=O)O[C@]1(C(=O)CO)CC[C@H]2[C@@H]3CCC4=CC(=O)CC[C@]4(C)[C@H]3[C@@H](O)C[C@@]21C	-12.7%	
Cc1c(C(C)C)c(=O)n(-c2ccccc2)n1C	-2.88%	

SMILES	activity change, negative = cytotoxic	Potency
C[C@]12CCC(=O)C=C1CC[C@H]1[C@@H]3CC[C@](O)(C(=O)CO)[C@@]3(C)C[C@H](O)[C@@]12F	-1.75%	
COc1cc2c(cc1OC)C(=O)C(CC1CCN(Cc3ccccc3)CC1)C2 (stereo not given)	-25%	
CCCCN1CCCC1C(=O)Nc1c(C)cc(C)cc1C (stereo not given)	-13.8%	
CCOc1ccc2nc3cc(N)ccc3c(N)c2c1	-20%	
CCCCS(=O)(=O)N[C@@H](Cc1ccc(OCCCCC2CCNCC2)cc1)C(=O)O	-18.7%	
CC(C)COC(=O)c1ccc(N)cc1	2.14%	
CN(C)C(=S)SC(=S)N(C)C		4.22 µM (active)
CCn1cc(C(=O)O)c(=O)c2cnc(N3CCCC3)nc21	-14.9% [at 9.22 µM]	
CC[C@@H](CO)NCCN[C@@H](CC)CO	-12%	
COc1cc(C(=S)N2CCOCC2)cc(OC)c1OC	-11%	
CC(=O)OCC(=O)[C@@]12OC(C)(C)O[C@@H]1C[C@H]1[C@@H]3C[C@H](F)C4=CC(=O)C=C[C@]4(C)[C@@]3(F)[C@@H](O)C[C@@]12C	-14.5%	
Cc1ccc(Nc2c(F)cccc2Cl)c(CC(=O)O)c1	-12.2%	
CCCCc1nc(Cl)c(CO)n1Cc1ccc(-c2ccccc2-c2nn[nH]n2)cc1	1.7%	
CC(C)(CO)[C@@H](O)C(=O)NCCCO	-10.3%	
OC(CCN1CCCCC1)(c1ccccc1)c1ccccc1	-5.04%	
NCCCC[C@H](N[C@@H](CCc1ccccc1)C(=O)O)C(=O)N1CCC[C@H]1C(=O)O	-16.8%	
C[C@H]1[C@H](NC(=O)/C(=N/OC(C)(C)C(=O)O)c2csc(N)n2)C(=O)N1S(=O)(=O)O (stereo in doubt)	-15.3%	
CN(C)/N=N/c1nc[nH]c1C(N)=O	15.3%	
CN=C(NC#N)NCCSCc1csc(N=C(N)N)n1	-23.5%	
NC[C@H]1O[C@H](O[C@H]2[C@H](O[C@@H]3O[C@H](CO)[C@@H](O)[C@H]3O)C(O)[C@H](N)C[C@@H]2N)[C@H](N)[C@@H](O)[C@@H]1O (stereo not given in full)	-2.08% [at 9.22 µM]	

From PubChem BioAssay (NCATS)
